Screening results deposited in PubChem BioAssay by Bradner/Qi Labs at DFCI.
This is one part of a sample in which hits are shown more often than they occur.
CBX7 AlphaScr – inhibitors of human CBX7 binding to H3K27me3 peptide | AlphaScreen His6-CBX7 / biotin-H3K27me3 peptide binding; hits give low values | 66,000 tested, 1.1% active | normalised signal (fraction of DMSO) (test concentration not listed) | AID 1224903; in the data active = normalised signal below about 0.5
Target sequence (O95931 whole entry, looked up): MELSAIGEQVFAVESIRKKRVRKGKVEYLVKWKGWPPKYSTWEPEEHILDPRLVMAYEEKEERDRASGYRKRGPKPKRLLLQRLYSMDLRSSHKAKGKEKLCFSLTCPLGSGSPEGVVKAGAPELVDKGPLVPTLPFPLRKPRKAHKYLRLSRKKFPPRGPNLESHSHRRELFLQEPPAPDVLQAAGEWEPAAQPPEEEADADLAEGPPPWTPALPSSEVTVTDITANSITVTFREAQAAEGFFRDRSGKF
The depositor's hits bear a star; ! = a repeat was not active.

SMILES	CBX7 AlphaScr
O=C1c2ccccc2C(Nc2ccc(Br)cc2)N1c1cccnc1 (stereo unspecified)	1
Cc1ccc(Cn2c(C(=O)O)cc3oc(C)cc32)cc1	1.1
CC(C)CN(CC(C)C)S(=O)(=O)c1ccc(C(=O)Nc2nnc(-c3ccc(Cl)s3)o2)cc1	0.86
Cc1nnc(NC(=O)c2ccc(S(=O)(=O)N(C)C)cc2)o1	0.012*
CN1CCN(c2oc(COc3ccc(F)cc3)nc2C#N)CC1	1
O=C(CCc1ccccc1)NC(c1ccc(Cl)cc1)c1ccc2cccnc2c1O (stereo unspecified)	0.62
O=C(CC(Sc1cccc2cccnc12)c1ccc(OC(F)F)cc1)c1ccco1 (stereo unspecified)	0.0051*
Cc1ccc(C(NC(=O)CCc2ccccc2)c2ccc3cccnc3c2O)cc1 (stereo unspecified)	0.071*
COc1cccc(-c2nn(C)c3sc(C(=O)Nc4ccccc4OC)cc23)c1	1
CCOc1ccccc1NC(=O)CSc1nccn1-c1cccc(C)c1	0.76
Cc1ccc([N+](=O)[O-])cc1-c1[nH]c(-c2ccc(F)cc2)nc1-c1ccccc1	0.48*
Cc1cccc(NS(=O)(=O)c2cc(Br)cc3c2N(C(=O)C2CC2)CC3)c1C	0.98
Cc1c(NC(=O)c2cc3ccccc3o2)cccc1-c1nc2cc(Cl)ccc2o1	1
O=C(Nc1ccccc1-c1nc2ccccc2s1)c1ccc(S(=O)(=O)N2CCCC2)cc1	1.1
Cc1ccc2nc3c(c(N)c2c1)CCN3c1ccccc1	1.1
CCOc1ccc(Nc2ncnc3ccccc23)cc1	0.98
FC(F)(F)c1cc(-c2cccs2)nc(Nc2nc3ccccc3o2)n1	1.2
CCOC(=O)c1cnc2c(OC)cccc2c1N1CCN(c2ccccc2)CC1	0.56
CC(NC(=O)c1cc(=O)[nH]c2ccc(Br)cc12)c1ccc2c(c1)OCCO2 (stereo unspecified)	0.95
COc1ccc(NC2c3ncccc3C(=O)N2Cc2ccc(F)cc2)cc1 (stereo unspecified)	0.64
CCCN(C(=O)Cn1nc(Cc2cccnc2)c2ccccc2c1=O)c1ccc(CC)cc1	0.93
COc1cccc(Nc2nc(-c3ccccc3)cs2)c1	1.2
Cc1nnc(NC(=O)c2ccc(S(=O)(=O)N3CC(C)OC(C)C3)cc2)o1 (stereo unspecified)	0.0066*
COc1ccccc1-c1c(C)nn2c(NCc3ccccn3)cc(C)nc12	0.39*
COc1cccc(-c2nc(-c3ccsc3)c(-c3ccccc3)[nH]2)c1OC	0.92
SMILES	CBX7 AlphaScr
CCOC(=O)c1cnc2c(C)cc(Cl)cc2c1Nc1ccc(N(C)C)cc1	0.83
CCCC(=O)Nc1c(C(=O)c2ccc(Cl)cc2)oc2ccccc12	1.3
Cc1ccc(-c2nc(-c3c[nH]c4ccccc34)[nH]c2-c2ccc(C)cc2)cc1	0.37*
CCc1ccc(Nc2nc3ccccc3nc2NS(=O)(=O)c2ccc(Br)cc2)cc1	0.66
CCOC(=O)c1cnc2c(C)cc(Cl)cc2c1Nc1ccc2c(c1)OCCO2	0.86
Fc1cccc(Nc2nc(-c3ccccc3Cl)nc3ccccc23)c1	1.1
c1ccc(-c2ccc(C3CC(c4cccs4)n4nnnc4N3)cc2)cc1 (stereo unspecified)	0.84
COc1ccc(-c2cn(-c3ccc(OC)cc3)c(SCC(=O)Nc3ccccc3Cl)n2)cc1	0.82
Cc1ccc(-c2csc(Nc3ccc(Cl)cc3)n2)cc1C	0.31*!
O=C1CCCC2=C1C(c1ccccc1)Nc1ccc(C(=O)c3ccccc3)cc1N2 (stereo unspecified)	0.78
COc1ccccc1-c1nnc(NC(=O)c2ccc(S(=O)(=O)N(C)C)cc2)o1	0.036*
CC(C)C(NS(=O)(=O)c1cccs1)C(=O)N1CCN(c2ccc(F)cc2)CC1 (stereo unspecified)	0.91
CCc1ccc(CNc2ccc3c(c2)ncn3C)cc1	0.53
Cc1ccc(NC(=O)[C@H](CSCc2ccccc2)N2Cc3ccccc3C2=O)c(C)c1	0.96
CCOC(=O)c1ccc(NC2c3ncccc3C(=O)N2Cc2ccc(F)cc2)cc1 (stereo unspecified)	0.45*
Cc1ccc(OCc2nc(C#N)c(N3CCC(C)CC3)o2)cc1	0.52
CCc1cc2c(C)cc(=O)oc2c(CN2CCCCCC2)c1O	0.96
Cc1cccc(Nc2nc(-c3sc(C)nc3C)cs2)c1	0.45*
COCCNc1nc(C)nc2sc(C)c(C)c12	1
O=C1c2ccccc2C(Nc2cccnc2)N1c1cccnc1 (stereo unspecified)	0.069*
COCCN(CCOC)S(=O)(=O)c1ccc(C(=O)Nc2nnc(-c3cccc(OC)c3)o2)cc1	0.95
COc1ccccc1-c1nnc(NC(=O)c2ccc(S(=O)(=O)N3CCCC(C)C3)cc2)o1 (stereo unspecified)	0.82
COc1cccc(NC(=O)COc2cc(=O)n(C)c3ccccc23)c1	0.94
CC(C)(C)c1ccc(C(=O)CC2(O)C(=O)N(Cc3ccccc3)c3ccccc32)cc1 (stereo unspecified)	0.97
NS(=O)(=O)c1ccc(CCNC(=O)CCCn2c(=O)[nH]c3ccsc3c2=O)cc1	1.1
SMILES	CBX7 AlphaScr
Fc1ccc(-n2nc(-c3ccc(Cl)cc3)cc2-c2ccc(Cl)cc2)c(Br)c1	0.95
CN1CCN(c2nc3ccccc3nc2NS(=O)(=O)c2ccc(Br)cc2)CC1	0.83
Cc1noc(C(=O)Nc2cccc(C(F)(F)F)c2)c1Cl	1.1
CCOC(=O)C1CCN(c2c(N3CCCC3)c(=O)c2=O)CC1	1
CCN(c1ccccc1)S(=O)(=O)c1ccc(C(=O)Nc2nnc(C3CC3)o2)cc1	0.066*
CC(C)(C)c1ccc2c(c1)N(CC(=O)NCc1ccc3c(c1)OCO3)C(=O)CO2	1.1
COCCNC(=O)c1nn2c(c1Br)NC(c1cccs1)CC2C(F)(F)F (stereo unspecified)	1.1
COCCNC(=O)c1ccc2c(c1)N(Cc1ccc(F)cc1)C(=O)c1ccccc1S2(=O)=O	1.1
C=CCc1ccccc1OCC(O)CN1CCN(c2ccc(C)cc2)CC1 (stereo unspecified)	0.25*
COc1ccc(S(=O)(=O)N(C)CCc2ccccn2)cc1	0.94
O=C(c1n[nH]c(=O)c2ccccc12)N1CCN(c2ccccn2)CC1	1.1
CCOc1ccc(-n2cc(-c3ccccc3)c3c(NCCN4CCOCC4)ncnc32)cc1	0.85
Cc1nc2cc(-c3cccc(F)c3)nn2c(C)c1CCC(=O)Nc1ccc(F)cc1F	1
c1ccc(-c2nc3ccccn3c2Nc2ccc3c(c2)OCCO3)cc1	1.3
Cc1cc(C)c2c(c1)C(O)(CC(=O)c1ccccn1)C(=O)N2 (stereo unspecified)	1.1
COc1ccc(-c2cn(-c3ccc(F)cc3)c(SCC(=O)Nc3cccc(Cl)c3)n2)cc1OC	0.6
Cc1csc2ncc(C(=O)NCCc3ccc(S(N)(=O)=O)cc3)c(=O)n12	0.88
COc1ccccc1OCc1nc(C#N)c(NCCc2ccccc2)o1	0.92
Cc1ccc2nc(-c3ccc(NC(=O)Nc4ccccc4)cc3)sc2c1	1.3
Cc1cc(C)cc(NC(=O)c2cc(C)nn2-c2ccccc2)c1	1
Fc1ccc(-c2nc(-c3ccccc3)c(-c3cccs3)[nH]2)cc1	0.7
O=S(=O)(c1ccc(F)cc1)N(CCCN1CCOCC1)Cc1cccs1	0.85
CCCC1=Nc2cc(C(=O)NCCCN3CCCCC3CC)ccc2Sc2ccc(C)cc21 (stereo unspecified)	0.79
O=C(Nc1ccc(F)cc1)C1CCC(CNS(=O)(=O)c2cccc3cccnc23)CC1 (stereo unspecified)	1
CN(Cc1ccccc1)c1oc(COc2ccc(F)cc2)nc1C#N	0.44*
CCN(CC)C(C(=O)Nc1ccc(C(C)C)cc1)c1ccccc1 (stereo unspecified)	1.1
CC1CN(S(=O)(=O)c2ccc(C(=O)Nc3nnc(-c4ccccc4Cl)o3)cc2)CC(C)O1 (stereo unspecified)	0.041*
Cc1ccc(-c2cc3c(n2-c2ccccc2)CC(C)(C)CC3=O)cc1	0.95
